Experimental findings from the supplement of paper PMC7261846 are described below.

Structures can show the parent of a compound that is named as a salt. ± gives the uncertainty stated by the source.

This test concerns Candida albicans SNY425 biofilm. Nature of the test: biofilm OD600 with compound plus antifungal (OD600 (absorbance)); higher = more biofilm remaining. The note with it: assay detail: sustained inhibition (compound + antifungal during 90-min adherence and 24-h growth).
`N[C@H](C(=O)O)[C@@H]1CC(Cl)=NO1` [Acivicin] + OC(Cn1cncn1)(Cn1cncn1)c1ccc(F)cc1F [fluconazole] (first compound 4 µM): the “biofilm OD600” value worked out at 0.123 ± 0.0055. The result for `CC(C)CCNC(=O)[C@H](CC(C)C)NC(=O)[C@H]1O[C@@H]1C(=O)O` + CC[C@H](C)C[C@H](C)CCCCCCCCC(=O)N[C@H]1C[C@@H](O)[C@@H](NCCN)NC(=O)[C@@H]2[C@@H](O)CCN2C(=O)[C@H]([C@H](O)CCN)NC(=O)[C@H]([C@H](O)[C@@H](O)c2ccc(O)cc2)NC(=O)[C@@H]2C[C@@H](O)CN2C(=O)[C@H]([C@@H](C)O)NC1=O [caspofungin] (first compound 12.5 µM) reads 0.17 ± 0.01.

For `CC[C@H](C)[C@H](N)C(=O)N1CCSC1` [P32/98 hemifumarate salt] + CC[C@H](C)C[C@H](C)CCCCCCCCC(=O)N[C@H]1C[C@@H](O)[C@@H](NCCN)NC(=O)[C@@H]2[C@@H](O)CCN2C(=O)[C@H]([C@H](O)CCN)NC(=O)[C@H]([C@H](O)[C@@H](O)c2ccc(O)cc2)NC(=O)[C@@H]2C[C@@H](O)CN2C(=O)[C@H]([C@@H](C)O)NC1=O [caspofungin] (first compound 12.5 µM), the “biofilm OD600” value worked out at 0.171 ± 0.0047.

Take `CC(C)C[C@H](NP(=O)(O)O[C@@H]1O[C@@H](C)[C@H](O)[C@@H](O)[C@H]1O)C(=O)N[C@@H](Cc1c[nH]c2ccccc12)C(=O)O` [Phosphoramidon] + C[C@@H]1[C@H](O)[C@@H](C)/C=C/C=C/C=C/C=C/C=C/C=C/C=C/[C@H](O[C@@H]2O[C@H](C)[C@@H](O)[C@H](N)[C@@H]2O)C[C@@H]2O[C@](O)(C[C@@H](O)C[C@@H](O)[C@H](O)CC[C@@H](O)C[C@@H](O)CC(=O)O[C@H]1C)C[C@H](O)[C@H]2C(=O)O [amphotericin B] (first compound 12.5 µM): the “biofilm OD600” value is 0.211 ± 0.0094.
